# Reference: PubChem BioAssay (EPA / NIEHS)
# Where “and” joins values, the source holds several entries; their conditions need not be identical. Identical values can stand only once. Where a structure was tested more than once in an assay, its records may differ in their call. Calls of active or inactive are those of the source. The calls were made as follows: active = hit-call score of the fitted dose curve at least 0.9, where 1 is the maximum; inactive = score below 0.9.
# Legend:
# [1] = read-out: Urokinase-type plasminogen activator receptor (uPAR), PLAUR (gene 5329); experiment: BSK_4H_uPAR: BioMAP Diversity Plus: 4H Assay for Urokinase-type plasminogen activator receptor (uPAR) Biomarker Activity (AID 2283030); settings: primary human endothelial cells (HUVEC); actives raise or lower the signal
# Outline: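 Primary human umbilical vein endothelial cells were exposed to chemical for 24 h before cell-surface uPAR was quantified by ELISA. Activity was fitted bidirectionally against the DMSO negative control baseline.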
# [2] = read-out: Vascular endothelial growth factor receptor 2 (Homo sapiens) (UniProt P35968); experiment: BSK_4H_VEGFRII: BioMAP Diversity Plus: 4H Assay for Vascular endothelial growth factor receptor 2 (VEGFR2) Biomarker Activity (AID 2283031); settings: primary human endothelial cells (HUVEC); actives raise or lower the signal;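 as to AC50: cell-surface VEGFR2 protein level quantified by ELISA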
# Outline: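 Primary human umbilical vein endothelial cells in the BioMAP 4H system were dosed with test chemical, and 24 h later VEGFRII was measured by ELISA. Activity was fitted bidirectionally against DMSO as negative control and baseline.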
# [3] = read-out: Human Leukocyte Antigen - DR isotype (HLADR), HLA-DRA (gene 3122); experiment: BSK_BE3C_HLADR: BioMAP Diversity Plus: BE3C Assay for Human Leukocyte Antigen - DR isotype (HLADR) Biomarker Activity (AID 2283032); settings: primary human bronchial epithelial cells; actives raise or lower the signal
# Outline: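 Signal came from an ELISA for HLA-DR in human bronchial epithelial primary cells harvested 24 h after treatment; gain- and loss-of-signal fitting used DMSO controls as reference.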
# [4] = read-out: Vascular cell adhesion molecule 1 (VCAM1), VCAM1 (gene 7412); experiment: BSK_4H_VCAM1: BioMAP Diversity Plus: 4H Assay for Vascular cell adhesion molecule 1 (VCAM1) Biomarker Activity (AID 2283033); settings: primary human endothelial cells (HUVEC); actives raise or lower the signal;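 as to outcome: cell-surface VCAM-1 protein measured by ELISA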
# Outline: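 Endpoint derived from bidirectional fitting against DMSO controls of VCAM-1 ELISA signal in umbilical vein endothelial cells sampled at 24 h following treatment.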
# [5] = read-out: Interferon-gamma inducible Protein 10 (IP10), CXCL10 (gene 3627); experiment: BSK_BE3C_IP10: BioMAP Diversity Plus: BE3C Assay for Interferon-gamma inducible Protein 10 (IP10) Biomarker Activity (AID 2283034); settings: primary human bronchial epithelial cells; actives raise or lower the signal
# Outline: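 Using primary human bronchial epithelial cultures, the assay captures IP-10 by ELISA one day (24 h) after exposure. Parallel SRB staining of total protein flags overt cytotoxicity. Fits run bidirectionally relative to DMSO.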
# [6] = read-out: Monokine induced gamma interferon (MIG), CXCL9 (gene 4283); experiment: BSK_BE3C_MIG: BioMAP Diversity Plus: BE3C Assay for Monokine induced gamma interferon (MIG) Biomarker Activity (AID 2283035); settings: primary human bronchial epithelial cells; actives raise or lower the signal;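 also: MIG protein measured by ELISA in BE3C cultures after 24 h of dosing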
# Outline: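 Primary human bronchial epithelial cells treated for 24 h; MIG levels measured by ELISA, fitted bidirectionally versus DMSO. Parallel SRB total-protein staining assessed cytotoxicity.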
# [7] = read-out: Transforming growth factor beta 1 (TGFb1), TGFB1 (gene 7040); experiment: BSK_BE3C_TGFb1: BioMAP Diversity Plus: BE3C Assay for Transforming growth factor beta 1 (TGFb1) Biomarker Activity (AID 2283036;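 as to outcome: TGF-b1 protein level measured by ELISA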); settings: primary human bronchial epithelial cells; actives raise or lower the signal
# Outline: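 In this human primary bronchial epithelial system, an ELISA quantified TGF-b1 one day after dosing. Endpoint changes in either direction were fitted relative to DMSO.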
# [8] = read-out: Plasminogen activator inhibitor-1 (PAI1), SERPINE1 (gene 5054); experiment: BSK_BE3C_PAI1: BioMAP Diversity Plus: BE3C Assay for Plasminogen activator inhibitor-1 (PAI1) Biomarker Activity (AID 2283037); settings: primary human bronchial epithelial cells; actives raise or lower the signal
# Outline: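 PAI-1 biomarker levels in treated human bronchial epithelial cells are determined by ELISA at 24 h. Both increases and decreases relative to DMSO are fitted.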
# [9] = read-out: urokinase plasminogen activator (uPA), PLAU (gene 5328); experiment: BSK_BE3C_uPA: BioMAP Diversity Plus: BE3C Assay for urokinase plasminogen activator (uPA) Biomarker Activity (AID 2283038); settings: primary human bronchial epithelial cells; actives raise or lower the signal;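 as to outcome: uPA protein level quantified by ELISA in cell cultures; uPA read one day after compound addition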
# Outline: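 Human primary bronchial epithelial cells were exposed to chemical for 24 h, then uPA levels were measured by ELISA. Responses were fitted bidirectionally against DMSO as negative control and baseline. Parallel SRB staining of total protein gauged overt cytotoxicity.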
# [10] = read-out: Urokinase-type plasminogen activator receptor (uPAR), PLAUR (gene 5329); experiment: BSK_BE3C_uPAR: BioMAP Diversity Plus: BE3C Assay for Urokinase-type plasminogen activator receptor (uPAR) Biomarker Activity (AID 2283039); settings: primary human bronchial epithelial cells; actives raise or lower the signal;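 as to outcome: cells exposed to compound for one day before measurement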
# Outline: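 A uPAR ELISA serves as the readout, taken 24 h after treating primary human bronchial epithelial cells. Responses in either direction are fitted against DMSO, which defines baseline activity.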
SMILES,AC50 [1],outcome [1],AC50 [2],outcome [2],AC50 [3],outcome [3],AC50 [4],AC50 [5],outcome [5],outcome [6],outcome [7],outcome [8],outcome [9],AC50 [10],outcome [10],outcome [4],AC50 [8],AC50 [7],AC50 [9]
C=CCC1=C(C)C(OC(=O)C2C(C=C(C)C)C2(C)C)CC1=O (configuration not stated),38.4 µM (active) and 32.8 µM (active),inactive,21 µM (active) and 29.4 µM (active) and 20 µM (active),inactive,15.7 µM (active) and 32.3 µM (active) and 30.9 µM (active),inactive,31.6 µM (active) [middle of 4 runs],35 µM (active) and 39 µM (active),inactive,inactive,inactive,inactive,inactive,0.223 µM (active),inactive,,,,
CNC(=S)S,,inactive,,inactive,,inactive,22.4 µM (active),,inactive,inactive,inactive,inactive,inactive,11.7 µM (active),,,,,
COc1cnc(OC)n2nc(NS(=O)(=O)c3c(OCC(F)F)cccc3C(F)(F)F)nc12,,inactive,,inactive,,inactive,,,inactive,inactive,inactive,inactive,inactive,,inactive,inactive,0.0487 µM (active),,
COc1nc(C)nc(NC(=O)NS(=O)(=O)c2ccccc2Cl)n1,,inactive,,inactive,,inactive,,,inactive,inactive,inactive,inactive,inactive,,inactive,inactive,,0.29 µM (active),
CON(C)C(=O)Nc1ccc(Cl)c(Cl)c1,,inactive,,inactive,,inactive,,,inactive,inactive,inactive,inactive,inactive,,inactive,inactive,,,
COC(=O)N(OC)c1ccccc1COc1ccn(-c2ccc(Cl)cc2)n1,20 µM (active),,,inactive,3.97 µM (active),,,8.98 µM (active),,inactive,inactive,,inactive,,inactive,inactive,5.65 µM (active),,
CS/C(C)=N/OC(=O)N(C)SN(C)C(=O)O/N=C(\C)SC,26.8 µM (active),,28.7 µM (active),,30.1 µM (active),,31.1 µM (active),25.9 µM (active),,inactive,inactive,inactive,inactive,,inactive,,,,
C=CCC1=C(C)[C@@H](OC(=O)[C@@H]2[C@@H](C=C(C)C)C2(C)C)CC1=O,,inactive,35.8 µM (active),,20 µM (active),,,30.6 µM (active),,inactive,inactive,,,,inactive,inactive,29.5 µM (active),,26.7 µM (active)
